Measured values reported in PubChem BioAssay AID772 (SRMLSC, 2007).
The campaign covered roughly 3,300 compounds. About 20 (0.6%) were called active.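 Rule for the calls: active = growth inhibition above 90%, meaning viable cell count cut by more than 90% versus vehicle controls; inactive = growth inhibition below 90%.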 For the sample, actives were picked, then their nearest neighbours and some compounds at random.

Test: HT29 colon tumor cell growth inhibition, primary screen, imaging, high content imaging, 72 h, CellTiter-Glo (AID 772);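 for condensed nuclei: condensed means nuclear area below control median minus 1.5 SD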
Settings: HCS imaging cell count, at 10 µM, stronger effect = higher value; for condensed nuclei: measured here: percent cells with condensed nuclei
[1] = measured here: ATP CellTiter-Glo viability

| Compound | growth inhibition | growth inhibition [1] | condensed nuclei |
| --- | --- | --- | --- |
| CC1CCN(c2oc(-c3ccccc3Cl)nc2C#N)CC1 | 39.9% (inactive) | -1.14% | 4.72% |
| Cc1nc(/N=C(\N)Nc2ccccc2)nc2ccccc12 | -39.5% (inactive) | -11.8% | 3.28% |
| CCOc1cccc(-c2nnc3sc(-c4ccco4)nn23)c1 | -51.8% (inactive) | -46.9% | 2.36% |
| COc1cc2nc(N3CCN(C(=O)C4CCCO4)CC3)nc(N)c2cc1OC (stereo not drawn) | -61.2% (inactive) | -20.9% | 2.06% |
| Cc1cccc(OCC(=O)N2CCC(N3CCCCCC3)CC2)c1 | -20.3% (inactive) | -10.7% | 13.8% |
| Clc1ccc(-n2ncc3c(NCc4ccco4)ncnc32)cc1 | 90.8% (active) | 93.7% | 40% |
| OCCN(CCO)c1ncnc2c1sc1nc(N3CCOCC3)c3c(c12)CCCC3 | 49.2% (inactive) | 92.5% | 17.2% |
| Cc1ccc(OCC(=O)NCC(=O)n2nc(C)cc2C)cc1 | -54.1% (inactive) | -44.3% | 2.73% |
| COc1cc2nc(N3CCN(C(=O)C4COc5ccccc5O4)CC3)nc(N)c2cc1OC (stereo not drawn) | 96% (active) | 83.5% | 21.8% |
| COC(=O)C1=C(C)N=C2SC(C)C(=O)N2C1/C=C/c1ccccc1OC (stereo not drawn) | -57.1% (inactive) | -59.2% | 1.79% |
| COC(=O)c1[nH]c(C)c(/C(O)=C2\C(=O)C(=O)N(CCN3CCOCC3)C2c2cccnc2)c1C (stereo not drawn) | -38.7% (inactive) | -21.1% | 3.67% |
| COc1ccc2[nH]c(C)c(C(=O)CN3CCc4cc(OC)c(OC)cc4C3)c2c1 | -33.9% (inactive) | -14.6% | 2.58% |
| CN1CCN(c2ncnc3c2[nH]c2ccc(F)cc23)CC1 | 27.9% (inactive) | 14.8% | 6.32% |
| Cn1c(OCc2ccco2)nc2c1c(=O)n(Cc1ccc(Cl)c(Cl)c1)c(=O)n2C | -4.69% (inactive) | -10% | 6.05% |
| CCC(=O)O[C@@H]1CC(=O)O[C@H](C)CC=CC=C[C@@H](O)[C@H](C)C[C@H](CC=O)[C@H](O[C@H]2O[C@H](C)[C@@H](O[C@H]3C[C@@](C)(O)[C@@H](OC(=O)CC)[C@H](C)O3)[C@H](N(C)C)[C@H]2O)[C@H]1OC | -45.9% (inactive) | -13.7% | 2.22% |
| CCN(CC)C(=O)C1CCN(c2ncnc3c2cnn3-c2ccc(C)cc2C)CC1 | 63.8% (inactive) | 64.7% | 6.87% |
| C=CCc1cccc(/C=N/c2ncn[nH]2)c1O | -6.01% (inactive) | -17.7% | 2.92% |
| Cc1nn(C)cc1C1C2=C(CC(C)(C)CC2=O)OC2=C1C(=O)CC(C)(C)C2 | -19.8% (inactive) | -38.9% | 2.88% |
| COC(=O)/C=c1/s/c(=C(/C#N)C(=O)N2CCOCC2)n(-c2ccccc2)c1=O | -9.52% (inactive) | -73% | 5.81% |
| CCOC(=O)CNS(=O)(=O)c1cc(-c2n[nH]c(=O)c3ccccc23)ccc1C | -38.6% (inactive) | -21.1% | 6.33% |
| CSc1nc2sc3c(c2c2nnnn12)CCCC3 | 37.7% (inactive) | 9.47% | 2.53% |
